# Test results taken from PubChem BioAssay (NCI).
# Compounds without any hit were thinned out: in the full panel of roughly 79,000, 15% have a hit. A number with no mark means an inactive call. Active and inactive are the calls of the source. Rule as the data show it: active = growth inhibition above about 70%; inactive = the rest.
# Key:
# [1] = NCI Yeast Anticancer Drug Screen. Data for the rad52 strain (AID 147);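 also: 0% = growth of vehicle-treated control cultures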; settings: S. cerevisiae rad52 mutant growth inhibition, stronger effect = higher value
# Outline: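 Vehicle-treated cultures served as the reference for growth inhibition of compound-exposed yeast bearing a DNA repair mutation.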
# [2] = NCI Yeast Anticancer Drug Screen. Data for the wt1 strain (AID 149);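 also: 0% = growth of vehicle-treated wt1 cultures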; settings: S. cerevisiae wt1 strain (SPY 50644) growth inhibition, stronger effect = higher value
# Outline: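 Yeast wt1 strain exposed to compounds; growth inhibition measured relative to vehicle-treated controls.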
# [3] = NCI Yeast Anticancer Drug Screen. Data for the mgt1 strain (AID 153); settings: S. cerevisiae mgt1 mutant growth inhibition, stronger effect = higher value
# Outline: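 mgt1 strain exposed; growth vs vehicle control recorded as inhibition.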
# [4] = NCI Yeast Anticancer Drug Screen. Data for the rad50 strain (AID 155);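 also: 0% = growth of vehicle-only cultures of the same strain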; settings: S. cerevisiae rad50 strain growth inhibition, stronger effect = higher value
# Outline: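 Yeast carrying a defined DNA repair defect were exposed to test compounds, and growth was compared with vehicle-treated controls to give percent inhibition.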
# [5] = NCI Yeast Anticancer Drug Screen. Data for the mec2-1 strain (AID 157); settings: S. cerevisiae mec2-1 strain, stronger effect = higher value
# Outline: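 Vehicle-treated cultures served as reference for growth inhibition of compound-exposed mec2-1 yeast.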
# [6] = NCI Yeast Anticancer Drug Screen. Data for the rad14 strain (AID 159);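 also: 0% = growth of vehicle-treated control cultures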; settings: S. cerevisiae rad14 strain growth inhibition, stronger effect = higher value
# Outline: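 Yeast cells carrying a defined DNA-repair defect were exposed to compounds, and growth inhibition was calculated relative to vehicle-treated control cultures.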
# [7] = NCI Yeast Anticancer Drug Screen. Data for the sgs1 mgt1 strain (AID 161);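 also: 0% = growth of cultures given vehicle only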; settings: S. cerevisiae sgs1 mgt1 strain, stronger effect = higher value
# Outline: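 Mutant yeast exposed to compound; growth scored against vehicle-only wells.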
# [8] = NCI Yeast Anticancer Drug Screen. Data for the CLN2oe strain (AID 163);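 also: 0% = growth of vehicle-only control cultures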; settings: S. cerevisiae CLN2oe strain, stronger effect = higher value
# Outline: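 Inhibition relative to vehicle-treated yeast is reported. Cells: strain with genetic alteration in cell-cycle control, grown with compound.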
# [9] = NCI Yeast Anticancer Drug Screen. Data for the cln2 rad14 strain (AID 165);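 also: 0% = growth equal to vehicle treated cultures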; settings: S. cerevisiae cln2 rad14 strain, stronger effect = higher value
# Outline: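 Each compound was tested on cln2 rad14 yeast. Inhibition of growth was calculated against vehicle-exposed controls.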
# [10] = NCI Yeast Anticancer Drug Screen. Data for the bub3 strain (AID 167); settings: S. cerevisiae bub3 mutant strain, stronger effect = higher value
# Outline: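 Compounds were applied to a genetically altered yeast strain carrying a cell-cycle control defect. Growth inhibition was scored against vehicle-treated controls.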
# [11] = NCI Yeast Anticancer Drug Screen. Data for the wt2 strain (AID 169);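 also: 0% = growth of vehicle-treated yeast cultures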; settings: S. cerevisiae wt2 strain growth inhibition, stronger effect = higher value
# Outline: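 Inhibition of yeast growth was determined after compound treatment, normalised to controls receiving only vehicle.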
# [12] = NCI Yeast Anticancer Drug Screen. Data for the mlh1 strain (AID 171);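 also: 0% = growth of vehicle-treated control cultures of the same strain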; settings: S. cerevisiae mlh1 strain growth inhibition, stronger effect = higher value
# Outline: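 Vehicle-normalised growth inhibition of a repair- or checkpoint-altered yeast strain following compound treatment.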
# [13] = NCI Yeast Anticancer Drug Screen. Data for the sgs1 strain (AID 173);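 also: 0% = growth of vehicle-only control cultures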; settings: S. cerevisiae sgs1 mutant, stronger effect = higher value
# Outline: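 Screen format: yeast with repair or checkpoint alterations, compound exposure, growth read relative to vehicle.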
# [14] = NCI Yeast Anticancer Drug Screen. Data for the rad18 strain (AID 177); settings: S. cerevisiae rad18 mutant growth inhibition, stronger effect = higher value
# Outline: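 Test articles were incubated with altered yeast defective in DNA damage repair. Results are given as inhibition of growth versus vehicle.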
# [15] = NCI Yeast Anticancer Drug Screen. Data for the mlh1 rad18 strain (AID 175); settings: S. cerevisiae mlh1 rad18 strain growth inhibition, stronger effect = higher value
# Outline: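 Vehicle-treated cultures served as the reference for growth inhibition in a yeast strain carrying DNA damage repair alterations exposed to each compound.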
# [16] = at 5.0 µM (retest, dose inferred, filed as 0.5)
# [17] = at 50.0 µM (retest, dose inferred, filed as 5.0)
smiles,measurement,setting,value
c1ccc([P+](CCN2Cc3ccccc3C2)(c2ccccc2)c2ccccc2)cc1,growth inhibition,[1]; at 1.2 µM,29%
same,growth inhibition,[1]; at 3.7 µM,54%
same,growth inhibition,[1]; at 11.0 µM,39%
same,growth inhibition,[1]; at 33.0 µM,64%
same,growth inhibition,[1]; at 100.0 µM,95% (active)
same,growth inhibition,[2]; at 1.2 µM,-7%
same,growth inhibition,[2]; at 3.7 µM,31%
same,growth inhibition,[2]; at 11.0 µM,26%
same,growth inhibition,[2]; at 33.0 µM,38%
same,growth inhibition,[2]; at 100.0 µM,95% (active)
same,growth inhibition,[3]; at 1.2 µM,-19%
same,growth inhibition,[3]; at 3.7 µM,2%
same,growth inhibition,[3]; at 11.0 µM,28%
same,growth inhibition,[3]; at 33.0 µM,48%
same,growth inhibition,[3]; at 100.0 µM,95% (active)
same,growth inhibition,[4]; at 1.2 µM,30%
same,growth inhibition,[4]; at 3.7 µM,64%
same,growth inhibition,[4]; [16],64%
same,growth inhibition,[4]; at 11.0 µM,61%
same,growth inhibition,[4]; at 33.0 µM,61%
same,growth inhibition,[4]; [17],69%
same,growth inhibition,[4]; at 50.0 µM,72.1% (active)
same,growth inhibition,[4]; at 100.0 µM,95% (active)
same,growth inhibition,[5]; at 1.2 µM,-15%
same,growth inhibition,[5]; at 3.7 µM,39%
same,growth inhibition,[5]; [16],49%
same,growth inhibition,[5]; at 11.0 µM,36%
same,growth inhibition,[5]; at 33.0 µM,67%
same,growth inhibition,[5]; [17],81% (active)
same,growth inhibition,[5]; at 50.0 µM,78.9% (active)
same,growth inhibition,[5]; at 100.0 µM,95% (active)
same,growth inhibition,[6]; at 1.2 µM,-22%
same,growth inhibition,[6]; at 3.7 µM,13%
same,growth inhibition,[6]; at 11.0 µM,21%
same,growth inhibition,[6]; at 33.0 µM,53%
same,growth inhibition,[6]; at 100.0 µM,70% (active)
same,growth inhibition,[7]; [16],22%
same,growth inhibition,[7]; [17],97% (active)
same,growth inhibition,[7]; at 50.0 µM,82% (active)
same,growth inhibition,[8]; at 1.2 µM,19%
same,growth inhibition,[8]; at 3.7 µM,11%
same,growth inhibition,[8]; at 11.0 µM,29%
same,growth inhibition,[8]; at 33.0 µM,50%
same,growth inhibition,[8]; at 100.0 µM,93% (active)
same,growth inhibition,[9]; [16],23%
same,growth inhibition,[9]; [17],25%
same,growth inhibition,[9]; at 50.0 µM,76% (active)
same,growth inhibition,[10]; at 1.2 µM,7%
same,growth inhibition,[10]; at 3.7 µM,39%
same,growth inhibition,[10]; [16],21%
same,growth inhibition,[10]; at 11.0 µM,31%
same,growth inhibition,[10]; at 33.0 µM,64%
same,growth inhibition,[10]; [17],98% (active)
same,growth inhibition,[10]; at 50.0 µM,79.1% (active)
same,growth inhibition,[10]; at 100.0 µM,94% (active)
same,growth inhibition,[11]; at 1.2 µM,-45%
same,growth inhibition,[11]; at 3.7 µM,-19%
same,growth inhibition,[11]; at 11.0 µM,11%
same,growth inhibition,[11]; at 33.0 µM,31%
same,growth inhibition,[11]; at 100.0 µM,93% (active)
same,growth inhibition,[12]; at 1.2 µM,-39%
same,growth inhibition,[12]; at 3.7 µM,18%
same,growth inhibition,[12]; at 11.0 µM,32%
same,growth inhibition,[12]; at 33.0 µM,60%
same,growth inhibition,[12]; at 100.0 µM,95% (active)
same,growth inhibition,[13]; at 1.2 µM,13%
same,growth inhibition,[13]; at 3.7 µM,35%
same,growth inhibition,[13]; at 11.0 µM,53%
same,growth inhibition,[13]; at 33.0 µM,67%
same,growth inhibition,[13]; at 100.0 µM,96% (active)
same,growth inhibition,[14]; at 1.2 µM,49%
same,growth inhibition,[14]; at 3.7 µM,71% (active)
same,growth inhibition,[14]; at 11.0 µM,58%
same,growth inhibition,[14]; at 33.0 µM,74% (active)
same,growth inhibition,[14]; at 100.0 µM,96% (active)
CC1=CN2C(c3ccccc3)=NON(c3ccc(C)cn3)C2C=C1 (stereo not drawn),growth inhibition,[1]; at 1.2 µM,2%
same,growth inhibition,[1]; at 3.7 µM,4%
same,growth inhibition,[1]; at 11.0 µM,-3%
same,growth inhibition,[1]; at 33.0 µM,1%
same,growth inhibition,[1]; at 100.0 µM,-7%
same,growth inhibition,[2]; at 1.2 µM,-3%
same,growth inhibition,[2]; at 3.7 µM,-3%
same,growth inhibition,[2]; at 11.0 µM,-3%
same,growth inhibition,[2]; at 33.0 µM,-3%
same,growth inhibition,[2]; at 100.0 µM,-5%
same,growth inhibition,[3]; at 1.2 µM,-2%
same,growth inhibition,[3]; at 3.7 µM,0%
same,growth inhibition,[3]; at 11.0 µM,-2%
same,growth inhibition,[3]; at 33.0 µM,-1%
same,growth inhibition,[3]; at 100.0 µM,-3%
same,growth inhibition,[4]; at 1.2 µM,6%
same,growth inhibition,[4]; at 3.7 µM,2%
same,growth inhibition,[4]; [16],-5%
same,growth inhibition,[4]; at 11.0 µM,-6%
same,growth inhibition,[4]; at 33.0 µM,1%
same,growth inhibition,[4]; [17],12%
same,growth inhibition,[4]; at 50.0 µM,-4.35%
same,growth inhibition,[4]; at 100.0 µM,-11%
same,growth inhibition,[5]; at 1.2 µM,-3%
same,growth inhibition,[5]; at 3.7 µM,-2%
same,growth inhibition,[5]; [16],-24%
same,growth inhibition,[5]; at 11.0 µM,-3%
same,growth inhibition,[5]; at 33.0 µM,-2%
same,growth inhibition,[5]; [17],-21%
same,growth inhibition,[5]; at 50.0 µM,19.8%
same,growth inhibition,[5]; at 100.0 µM,-4%
same,growth inhibition,[6]; at 1.2 µM,4%
same,growth inhibition,[6]; at 3.7 µM,0%
same,growth inhibition,[6]; at 11.0 µM,-4%
same,growth inhibition,[6]; at 33.0 µM,-2%
same,growth inhibition,[6]; at 100.0 µM,-9%
same,growth inhibition,[7]; [16],-15%
same,growth inhibition,[7]; [17],20%
same,growth inhibition,[7]; at 50.0 µM,18%
same,growth inhibition,[8]; at 1.2 µM,2%
same,growth inhibition,[8]; at 3.7 µM,-2%
same,growth inhibition,[8]; at 11.0 µM,-4%
same,growth inhibition,[8]; at 33.0 µM,-2%
same,growth inhibition,[8]; at 100.0 µM,-7%
same,growth inhibition,[9]; [16],-23%
same,growth inhibition,[9]; [17],-17%
same,growth inhibition,[9]; at 50.0 µM,-12.7%
same,growth inhibition,[10]; at 1.2 µM,-2%
same,growth inhibition,[10]; at 3.7 µM,-2%
same,growth inhibition,[10]; [16],-25%
same,growth inhibition,[10]; at 11.0 µM,-6%
same,growth inhibition,[10]; at 33.0 µM,-4%
same,growth inhibition,[10]; [17],10%
same,growth inhibition,[10]; at 50.0 µM,46%
same,growth inhibition,[10]; at 100.0 µM,-4%
same,growth inhibition,[11]; at 1.2 µM,-7%
same,growth inhibition,[11]; at 3.7 µM,-7%
same,growth inhibition,[11]; at 11.0 µM,-10%
same,growth inhibition,[11]; at 33.0 µM,-13%
same,growth inhibition,[11]; at 100.0 µM,-7%
same,growth inhibition,[12]; at 1.2 µM,0%
same,growth inhibition,[12]; at 3.7 µM,-2%
same,growth inhibition,[12]; at 11.0 µM,-3%
same,growth inhibition,[12]; at 33.0 µM,-1%
same,growth inhibition,[12]; at 100.0 µM,-4%
same,growth inhibition,[13]; at 1.2 µM,-23%
same,growth inhibition,[13]; at 3.7 µM,-16%
same,growth inhibition,[13]; at 11.0 µM,-2%
same,growth inhibition,[13]; at 33.0 µM,-7%
same,growth inhibition,[13]; at 100.0 µM,2%
same,growth inhibition,[15]; [16],-15%
same,growth inhibition,[15]; [17],50%
same,growth inhibition,[15]; at 50.0 µM,1.65%
same,growth inhibition,[14]; at 1.2 µM,3%
same,growth inhibition,[14]; at 3.7 µM,3%
same,growth inhibition,[14]; at 11.0 µM,-1%
same,growth inhibition,[14]; at 33.0 µM,1%
same,growth inhibition,[14]; at 100.0 µM,-7%
